From PubChem BioAssay
This is a sample that favours compounds with a hit; in the whole collection about 21% have one here.
Shiga inhibitor: blocks Shiga toxin action in Vero cells; AID 2315; actives 9.2% (n = 290,000); Vero cells, Shiga toxin protein synthesis inhibition reporter; inhibition, % at 38.7 µM; in the data active = inhibition mostly above about 28%, no sharp cut-off; inactive = mostly below about 43%
Sm TGR block: blocks Schistosoma mansoni thioredoxin glutathione reductase | actives 3% (n = 360,000) | Potency, µM (top dose mostly 114 µM), hits mostly inhibitors | Q962Y6 | purified TGR, DTNB reduction, TNB absorbance 405 nm; also: nearly all actives have a fitted effect of over 60% in size
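TGR 20 nM + NADPH 100 uM (dispensed conc.), cpd preinc 15 min RT; start with NADPH (500 uM addition) then DTNB (15 mM addition). Kinetic TNB absorbance, 405 nm filter. Four-parameter Hill fit across titration.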
Pf growth 48h: inhibits P. falciparum growth in the first generation, 48 h. P. falciparum luciferase growth in erythrocytes, 48 h. Potency, µM (titrated, usually from 28.7 µM), actives largely listed as inhibitors. actives 5.9% (n = 310,000). AID 504832
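In quantitative HTS format, infected erythrocytes bearing luciferase-reporter parasites were treated for a single generation at 37 C. Luminescence after adding detection reagent served as the growth measure.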
Pf growth 96h: P. falciparum growth inhibition at 96 hours. AID 504834. actives 6.9% (n = 320,000). P. falciparum luciferase reporter growth, 96 h. Potency, µM (titrated, usually from 28.7 µM), actives largely listed as inhibitors
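Delayed-death screen, second-generation endpoint: infected erythrocytes, 2% hematocrit, 0.05% parasitemia final; 96 hours at 37 C, 5% CO2; luciferase detection reagent; luminescence decrease equals reduced growth.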
NS1 inh: influenza NS1 inhibition; Potency, µM (series often up to 46.1 µM); actives 0.4% (n = 270,000); calls by dose curve; also: actives are rising curves; nearly all actives have a fitted effect of over 50% in size
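OD600 was taken as the measure of yeast growth restored by compound in an NS1-expressing S. cerevisiae strain. Cells had been washed out of glucose medium and diluted 1:100 into galactose -URA medium, pH 6.0.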
CHX counter: affects cycloheximide protein synthesis inhibition readout, counter-screen; cell reporter, cycloheximide protein synthesis inhibition counterscreen; max response, %; actives 12% (n = 300,000); AID 2314; in the data active = max response mostly above about 13%, no sharp cut-off; inactive = mostly below about 14%; also: read at 38.3 µM for the half of the compounds with a filed dose
Of the large screens only hits and unclear results are named; the others gave an inactive call. Unless noted, calls follow the shape of the dose curve; as a rule, active = well fitted curve in the direction sought with a large enough effect; inconclusive = small, poorly fitted or top-dose-only effect, or another doubt; inactive = no such curve, though single readings can be large; an effect the other way counts as inactive or inconclusive.

O=C(NC1CC1)C1=C[C@@H](c2csc3ccccc23)C[C@@H](OCCCCO)O1	Pf growth 48h 10µM, Pf growth 96h 13µM
O=C(CN(CCO)c1ccccc1)Nc1cccc(S(=O)(=O)N2CCCC2)c1	Pf growth 96h 13µM (no result: NS1 inh)
COc1ccc(/C=C(/NC(=O)c2ccccc2)C(=O)NCc2ccco2)cc1	none
CCc1ccc(NC2=NCC(c3ccccc3)S2)cc1 (centres undefined)	Shiga inhibitor 82, Pf growth 48h inconclusive, CHX counter 58 (no result: NS1 inh)
COc1ccc(Cn2nnnc2C(c2ccccc2)N2CCN(C3CCCC3)CC2)cc1 (centres undefined)	Pf growth 48h inconclusive
CC(C)c1ccccc1NC(=O)CN1C(=O)c2cccc3cccc1c23	none (no result: Shiga inhibitor, Pf growth 48h, Pf growth 96h, NS1 inh, CHX counter)
CCOc1ccc(-c2nnc(SCC(=O)N3CCCC3)o2)cc1	none
CC(C)CC(=O)Nc1ccc(C(=O)CN2C(=O)NC3(CCOc4ccccc43)C2=O)cc1 (centres undefined)	Pf growth 48h inconclusive (no result: Shiga inhibitor, NS1 inh, CHX counter)
COC(=O)c1ccc(CSc2nnc(NC(=O)C3CCCO3)s2)cc1 (centres undefined)	none (no result: Pf growth 96h)
CCC(=O)N1CCCC(C(=O)c2ccc(-c3ccccc3)cc2)C1 (centres undefined)	CHX counter 13.1
CC1(C)Cc2c(c(-c3ccco3)nc3sc4c(NCCCO)ncnc4c23)CO1	Sm TGR block 2µM, Pf growth 48h inconclusive, Pf growth 96h 4.15µM
Cc1cc(/C=C2/C(=O)NC(=O)N(Cc3ccco3)C2=O)c(C)n1-c1ccccc1	Sm TGR block inconclusive
N#C/C(=C\c1coc2ccc(O)cc2c1=O)C(=O)Nc1nc2ccccc2s1	Shiga inhibitor 86, Sm TGR block inconclusive, CHX counter 32
COc1nsnc1NS(=O)(=O)c1ccc(NC(=S)NC(=O)c2ccncc2)cc1	Sm TGR block 32µM
COc1ccc(NC(=O)CS(=O)(=O)c2ccccc2Cl)cc1	CHX counter 16
O=C(NC1CC1)c1ccc(-c2nc3ccccc3s2)s1	Shiga inhibitor 38
Cc1sc2c(c1C)c(=O)nc1n2Cc2ccccc2-1	none (no result: Pf growth 96h)
Cc1cc(N2C(=O)C=CC2=O)c([N+](=O)[O-])cc1C	Sm TGR block 0.71µM, Pf growth 96h inconclusive
Cc1ccc(C(OCC(O)CNCc2ccc(F)cc2)c2ccccc2)cc1 (centres undefined)	Pf growth 96h 4.7µM (no result: Pf growth 48h)
CCOC(=O)c1ccc(NC(=O)CCS(=O)(=O)c2ccc(Br)s2)cc1	Sm TGR block 11µM, Pf growth 48h inconclusive (no result: Pf growth 96h)
Cc1cccc(C)c1-n1ncc(C(=O)NC2CCCC2)c1C1CCN(C(=O)OC(C)(C)C)CC1	none (no result: Shiga inhibitor, Pf growth 48h, Pf growth 96h, NS1 inh, CHX counter)
Cc1noc(C)c1COc1ccc(C(=O)Nc2ncccc2O)cc1	Pf growth 48h 7.38µM, Pf growth 96h inconclusive (no result: Shiga inhibitor, NS1 inh, CHX counter)
CC(C)CNc1nc(N)c([N+](=O)[O-])c(N2CCCCCC2)n1	Pf growth 48h inconclusive, Pf growth 96h 10µM
COc1ccc2c(c1OC)C(=O)OC2Nc1nc(-c2ccc([N+](=O)[O-])cc2)cs1 (centres undefined)	Shiga inhibitor 56, CHX counter 16
CCN(CC(=O)Nc1c(F)cccc1F)C(=O)C1CCCN(C(=O)c2ccc(Cl)cc2)C1 (centres undefined)	Pf growth 96h inconclusive
Cn1nnnc1SCC1=C(C(=O)O)N2C(=O)[C@@H](NC(=O)[C@H](O)c3ccccc3)[C@H]2SC1	none
Cc1nn(CC(=O)Nc2ccc3c(c2)nc(CCN2CCCCC2)n3C)c(=O)c2ccccc12	none (no result: Pf growth 96h)
Cc1ccc(NC(=O)NCc2ccc3c(c2)OCO3)cc1C	Shiga inhibitor 43, CHX counter 23
Cc1cc(SCNC(=O)c2ccccc2)ncn1	Sm TGR block 14µM (no result: Pf growth 96h)
COc1cccc(N2C(=O)C(O)=C(C(C)=O)C2c2ccc(OC)c(OC)c2)c1 (centres undefined)	Pf growth 48h 13µM, Pf growth 96h inconclusive
O=C(CCc1ccccc1)NNC(=O)c1cccc(F)c1	none (no result: NS1 inh)
CCCNC(=S)N1CCN(c2nc(-c3ccc(C)cc3)cs2)CC1	Pf growth 96h inconclusive, CHX counter 13
CCOC(=O)c1c(NC(=O)C(c2ccccc2)c2ccccc2)sc2c1C1CCN2CC1	Pf growth 48h 2.1µM, Pf growth 96h inconclusive
Cc1cccn2cc(CCNS(=O)(=O)c3cccs3)nc12	CHX counter 21
Cc1ccc(N(C)C(=O)CC(C)S(=O)(=O)c2ccc3c(c2)NC(=O)CO3)cc1 (centres undefined)	Pf growth 96h 3.7µM
COc1ccc(S(=O)(=O)NCCc2cn3cccc(C)c3n2)cc1OC	none
Cc1cc(C)n(-c2ccc(C(=O)N3CCc4ccccc43)cc2)n1	Shiga inhibitor 63, CHX counter 18
Cc1cc2nn(-c3cccc4ccccc34)nc2cc1N	Shiga inhibitor 44, Pf growth 48h inconclusive, CHX counter 22 (no result: Pf growth 96h)
O=C(O)c1sc2cc(C(F)(F)F)cnc2c1-c1ccccc1	none
CCCC(CCC)=NNC(=O)c1ccccc1F	none (no result: NS1 inh)
COc1ccc(NC(=O)C2(S(=O)(=O)c3ccc(C)cc3)CC2)c(OC)c1	none (no result: Shiga inhibitor, Pf growth 48h, Pf growth 96h, NS1 inh, CHX counter)
O=C(NC1CCCCC1)C(c1cccnc1)N(C(=O)c1csnn1)C1CCCC1 (centres undefined)	Pf growth 48h inconclusive, Pf growth 96h inconclusive
Cc1ccc(CNC(=O)Nc2ccc(F)cc2)n1C	Sm TGR block 14µM
CC(C)(C)c1ccc(C(=O)c2c[nH]c(C(=O)NCCCn3ccnc3)c2)cc1	Pf growth 48h 11.7µM, Pf growth 96h 7.38µM
CCN(CC)C(=O)CN(c1cc2c(cc1OC)oc1ccccc12)S(=O)(=O)c1ccccc1	Pf growth 48h 9.3µM, Pf growth 96h 10µM
Cc1[nH]c(=O)[nH]c(=O)c1S(=O)(=O)N1CCN(c2ccccc2Cl)CC1	none (no result: Shiga inhibitor, Pf growth 48h, Pf growth 96h, NS1 inh, CHX counter)
CCN(CC)S(=O)(=O)c1ccc(O)c(C(=O)OCC(=O)N2CCCC2)c1	none
COc1ccc(-c2cc(COc3ccccc3)on2)cc1	Shiga inhibitor 66.6, CHX counter 49.0 (no result: NS1 inh)
CCN(C(=O)CSc1nc2ccccc2n1CC(=O)Nc1ccc(F)cc1F)c1ccccc1	none (no result: Shiga inhibitor, Pf growth 48h, Pf growth 96h, NS1 inh, CHX counter)
CCCC(C)NC(=O)Cn1c(=O)c2c(ncn2CCC(C)C)n(Cc2ccccc2)c1=O (centres undefined)	Pf growth 48h inconclusive, Pf growth 96h inconclusive
Cc1cc(NC(=O)c2cccc(S(=O)(=O)N3CCC(C)CC3)c2)no1	Pf growth 48h inconclusive
C=CCOc1ccc(/C=N/O)cc1Cl	Shiga inhibitor 50.0, Pf growth 96h 3.29µM, CHX counter 20.4
